The text below walks through data of PubChem BioAssay (EPA / NIEHS).

Values joined by “and” are separate entries in the source; they are usually repeats but may differ in a detail not shown here. Equal values may be shown once. The source holds several records for some structures; these can differ, active in one and inactive in another. Active and inactive are the calls of the source. Rule for the calls: active = hit-call score of the fitted dose curve at least 0.9, where 1 is the maximum; inactive = score below 0.9.

Read-out in assay [1]: Transforming growth factor beta 1 (TGFb1), TGFB1 (gene 7040)
The assay can be described thus: BSK_KF3CT_TGFb1: BioMAP Diversity Plus: KF3CT Assay for Transforming growth factor beta 1 (TGFb1) Biomarker Activity (AID 2283072). To be noted: primary human keratinocytes with fibroblasts; actives raise or lower the signal. An outline of the steps:
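KF3CT co-culture (keratinocytes + fibroblasts), 24 h exposure → TGF-b1 ELISA → bidirectional fit, DMSO = baseline. Parallel SRB total-protein staining (0.1% SRB, 10% TCA fixation, 560 nm) for cytotoxicity.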

Read-out in assay [2]: C-C motif chemokine 2 (Homo sapiens) (UniProt P13500)
The assay is described as follows: BSK_KF3CT_MCP1: BioMAP Diversity Plus: KF3CT Assay for Monocyte Chemoattractant Protein 1 (MCP1/CCL2) Biomarker Activity (AID 2283073). To be noted: primary human keratinocytes with fibroblasts; actives raise or lower the signal. In outline: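 KF3CT skin co-culture (keratinocytes/foreskin fibroblasts), 24 h post-dose; MCP-1 by ELISA; gain/loss of signal fit bidirectionally vs DMSO baseline.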

Read-out in assay [3]: Matrix Metallopeptidase 9 (MMP9), MMP9 (gene 4318)
The assay is described as follows: BSK_KF3CT_MMP9: BioMAP Diversity Plus: KF3CT Assay for Matrix Metallopeptidase 9 (MMP9) Biomarker Activity (AID 2283074).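 For AC50: MMP9 protein level quantified by ELISA in the co-culture.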 To be noted: primary human keratinocytes with fibroblasts; actives raise or lower the signal. In outline:
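Values come from bidirectional fitting relative to DMSO of MMP-9 levels, which were measured by ELISA. Measurements were taken 24 h after chemical dosing of a keratinocyte and foreskin fibroblast co-culture.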

Read-out in assay [4]: urokinase plasminogen activator (uPA), PLAU (gene 5328)
The assay can be described thus: BSK_KF3CT_uPA: BioMAP Diversity Plus: KF3CT Assay for urokinase plasminogen activator (uPA) Biomarker Activity (AID 2283075). To be noted: primary human keratinocytes with fibroblasts; actives raise or lower the signal. In outline: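 Values derive from bidirectional fitting against DMSO controls. Keratinocyte/foreskin fibroblast co-cultures received chemical; 24 h later uPA was detected by ELISA, with SRB total-protein staining in parallel wells for overt cytotoxicity.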

Read-out in another assay: CD40, CD40 (gene 958)
The assay is described as follows: BSK_LPS_CD40: BioMAP Diversity Plus: LPS Assay for CD40 Biomarker Activity (AID 2283076). To be noted: primary human HUVEC with PBMC; actives raise or lower the signal. An outline of the steps: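 ELISA readout of CD40 in HUVEC/PBMC co-culture (BSK_LPS system), 24 h post-dosing; bidirectional curve fit, DMSO baseline; parallel SRB total-protein staining for cytotoxicity.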

Read-out in assay [5]: E-selectin (Homo sapiens) (UniProt P16581)
The assay is described as follows: BSK_LPS_Eselectin: BioMAP Diversity Plus: LPS Assay for Eselectin Biomarker Activity (AID 2283077). To be noted: primary human HUVEC with PBMC; actives raise or lower the signal. An outline of the steps:
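ELISA readout of E-selectin, 24 h post-dose, HUVEC + PBMC co-culture (LPS system). Gain or loss of signal vs DMSO baseline, bidirectional fit.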

Read-out in assay [6]: Interleukin-8 (IL8), CXCL8 (gene 3576)
The assay is described as follows: BSK_LPS_IL8: BioMAP Diversity Plus: LPS Assay for Interleukin-8 (IL8) Biomarker Activity (AID 2283078). To be noted: primary human HUVEC with PBMC; actives raise or lower the signal. An outline of the steps: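 HUVEC + PBMC co-culture, LPS-activated; test chemicals dosed, IL-8 read by ELISA at 24 h. Bidirectional curve fit vs DMSO baseline (gain or loss of signal).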

Read-out in assay [7]: Interleukin-1 alpha (IL1a), IL1A (gene 3552)
The assay is described as follows: BSK_LPS_IL1a: BioMAP Diversity Plus: LPS Assay for Interleukin-1 alpha (IL1a) Biomarker Activity (AID 2283080). To be noted: primary human HUVEC with PBMC; actives raise or lower the signal. In outline:
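HUVEC/PBMC co-culture, LPS system; 24 h after dosing; IL-1a by ELISA; gain or loss of signal fitted bidirectionally vs DMSO baseline.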

Read-out in assay [8]: Monocyte Chemoattractant Protein-1 (MCP1), CCL2 (gene 6347)
The assay can be described thus: BSK_LPS_MCP1: BioMAP Diversity Plus: LPS Assay for Monocyte Chemoattractant Protein-1 (MCP1) Biomarker Activity (AID 2283081).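 For AC50: secreted MCP-1 protein quantified by ELISA in culture supernatant.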 To be noted: primary human HUVEC with PBMC; actives raise or lower the signal. In outline:
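ELISA read-out of MCP-1 after 24 h chemical dosing of a human umbilical vein endothelial cell/peripheral blood mononuclear cell co-culture stimulated with LPS. Gain or loss of signal fitted relative to DMSO controls.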

Chain of E-selectin (Homo sapiens) (P16581 whole entry, looked up): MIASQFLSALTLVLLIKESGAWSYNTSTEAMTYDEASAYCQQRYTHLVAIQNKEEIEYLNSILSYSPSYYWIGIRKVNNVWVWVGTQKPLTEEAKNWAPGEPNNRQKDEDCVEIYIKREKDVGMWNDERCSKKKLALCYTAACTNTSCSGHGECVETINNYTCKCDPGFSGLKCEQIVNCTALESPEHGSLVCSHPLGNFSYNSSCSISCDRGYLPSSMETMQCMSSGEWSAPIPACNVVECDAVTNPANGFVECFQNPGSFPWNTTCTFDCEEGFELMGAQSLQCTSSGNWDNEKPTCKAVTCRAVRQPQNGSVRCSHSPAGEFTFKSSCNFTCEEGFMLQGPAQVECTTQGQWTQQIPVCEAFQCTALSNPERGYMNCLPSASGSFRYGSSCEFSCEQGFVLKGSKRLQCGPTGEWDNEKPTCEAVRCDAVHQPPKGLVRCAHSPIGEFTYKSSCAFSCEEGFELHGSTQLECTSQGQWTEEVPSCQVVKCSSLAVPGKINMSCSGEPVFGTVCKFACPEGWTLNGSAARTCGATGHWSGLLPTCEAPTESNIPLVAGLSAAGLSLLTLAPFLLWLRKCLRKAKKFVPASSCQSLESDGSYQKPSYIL

As to `O=S(=O)(O)C(F)(F)C(F)(F)C(F)(F)C(F)(F)C(F)(F)C(F)(F)C(F)(F)C(F)(F)F`, the half-maximal activity concentration (AC50) (commonly the concentration giving half of the maximal activity seen) was 30.1 µM (active) and 31.6 µM (active) and 31.3 µM (active) in [1]; 16.8 µM (active) in assay [2]; 35.6 µM (active) and 30.4 µM (active) in assay [4]; 9.09 µM (active) and 1.92 µM (active) and 7.33 µM (active) in assay [6]. Also, the outcome in assay [1] was “inactive”; in [2], “inactive”; in assay [3], “inactive”; in [4], “inactive”; in the assay with CD40, CD40 (gene 958), “inactive”; in assay [5], “inactive”. In addition, the result in assay [6], in [7] and in assay [8] was inactive.

`COC(=O)c1ccccc1CS(=O)(=O)NC(=O)Nc1nc(OC)cc(OC)n1`: the outcome in [1] was “inactive”; in [2], “inactive”; in assay [3], “inactive”; in assay [4] it was “inactive”; with CD40, CD40 (gene 958) it was “inactive”; in assay [5], “inactive”. The outcome in assay [6], in assay [7] and in assay [8] was inactive.

With `CNC(=O)CSP(=S)(OC)OC`, the outcome in [1] was “inactive”; in [2] it was “inactive”; in assay [3] it was “inactive”; in assay [4], “inactive”; with CD40, CD40 (gene 958) it was “inactive”; in assay [5], “inactive”. The outcome in assay [6], in assay [7] and in assay [8] was inactive.

`CCOC1Oc2ccc(OS(C)(=O)=O)cc2C1(C)C` (stereo not drawn): the outcome was “inactive” in [1]; “inactive” in assay [2]; “inactive” in assay [3]; “inactive” in [4]; “inactive” with CD40, CD40 (gene 958); “inactive” in assay [5]. Moreover, the result in assay [6], in assay [7] and in assay [8] was inactive.

For `CC(C)(C)C(O)/C(=C\c1ccc(Cl)cc1Cl)n1cncn1` (stereo not drawn), the result in assay [1] was inactive. Further, the AC50 was 34.3 µM (active) in [2]; 28.5 µM (active) in assay [3]; 32.2 µM (active) in [4]; 18.4 µM (active) in the assay with CD40, CD40 (gene 958); 21.9 µM (active) in [5]; 32.4 µM (active) in assay [6]. The concentration at half-maximal activity (AC50) is 33.2 µM (active) in assay [7] and 30.5 µM (active) in assay [8].

Regarding `CCOc1nc(NC)nc(NC(=O)NS(=O)(=O)c2ccccc2C(=O)OC)n1`, the outcome in assay [1] was “inactive”; in assay [2], “inactive”; with CD40, CD40 (gene 958), “inactive”; in [5], “inactive”; in assay [6], “inactive”; in [7] it was “inactive”. In addition, in assay [8], the outcome was inactive. Also, the AC50 in [3] was 30.4 µM (active); in assay [4], 37 µM (active).

As to `COP(=O)(OC)OC=C(Cl)Cl`, the result in [1], in [2], in [3], in assay [4], in [5] and in assay [6] was inactive. Further, the result in assay [7] and in [8] was inactive. The AC50 with CD40, CD40 (gene 958) is 27.3 µM (active).

Regarding `Cc1[nH]c(=O)n(C(C)(C)C)c(=O)c1Cl`, the outcome in assay [1], in assay [2], in assay [3], in assay [4], in assay [5] and in assay [6] was inactive. The result in assay [7] and in assay [8] was inactive.

As for `O=C(Nc1ccccc1)Nc1cnns1`, the outcome is “inactive” in assay [1]; “inactive” in assay [2]; “inactive” in assay [3]; “inactive” in [4]; “inactive” with CD40, CD40 (gene 958); “inactive” in [5]. Also, the result in [6], in assay [7] and in [8] was inactive.

For `CCCN(CCC)c1c([N+](=O)[O-])cc(C(F)(F)F)cc1[N+](=O)[O-]`, the outcome in assay [1], in [2], in assay [3], in assay [4], in [6] and in assay [7] was inactive. Besides, the AC50 with CD40, CD40 (gene 958) is 20.4 µM (active); in [5] it was 15.2 µM (active); in assay [8], 36.2 µM (active).

On to `CCN(CC)C(=O)SCc1ccc(Cl)cc1`, for which the outcome was “inactive” in assay [1]; “inactive” in assay [2]; “inactive” in [3]; “inactive” in [4]; “inactive” with CD40, CD40 (gene 958); “inactive” in [5]. The outcome in assay [6], in assay [7] and in assay [8] was inactive.

As for `CC(C)(C)C(O)C(Oc1ccc(Cl)cc1)n1cncn1` (stereo not drawn), the outcome in assay [1] was “inactive”; in [2], “inactive”; in assay [3] it was “inactive”; in assay [4], “inactive”; with CD40, CD40 (gene 958), “inactive”; in assay [5], “inactive”. Moreover, the outcome in [6], in assay [7] and in assay [8] was inactive.

Take `[2H]C1([2H])[n+]2ccccc2-c2cccc[n+]2C1([2H])[2H]`: the outcome in assay [1] was “inactive”; in the assay with CD40, CD40 (gene 958), “inactive”; in assay [5], “inactive”; in [6] it was “inactive”; in assay [7], “inactive”; in [8], “inactive”. The AC50 in [3] was 13.3 µM (active); in [4] it was 28.9 µM (active).

In the case of `CCS(=O)(=O)c1cccnc1S(=O)(=O)NC(=O)Nc1nc(OC)cc(OC)n1`, the outcome was “inactive” in [1]; “inactive” in assay [3]; “inactive” in assay [4]; “inactive” in the assay with CD40, CD40 (gene 958); “inactive” in [7]; “inactive” in assay [8]. Moreover, the AC50 in assay [2] is 0.202 µM (active); in assay [5], 7.35 µM (active); in [6] it was 5.47 µM (active).
